Mdm2-MdmX inh: inhibitors of human Mdm2-MdmX association, primary screen, cell-based, luminescence, split luciferase, SaOS-2, uHTS; SaOS-2 split-luciferase Mdm2/MdmX complementation; inhibition, % at 8 µM; 330,000 compounds, 3% hits;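 active = inhibition of at least 50% at 8 µM in the primary screen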
Target sequence (O15151 whole entry, looked up): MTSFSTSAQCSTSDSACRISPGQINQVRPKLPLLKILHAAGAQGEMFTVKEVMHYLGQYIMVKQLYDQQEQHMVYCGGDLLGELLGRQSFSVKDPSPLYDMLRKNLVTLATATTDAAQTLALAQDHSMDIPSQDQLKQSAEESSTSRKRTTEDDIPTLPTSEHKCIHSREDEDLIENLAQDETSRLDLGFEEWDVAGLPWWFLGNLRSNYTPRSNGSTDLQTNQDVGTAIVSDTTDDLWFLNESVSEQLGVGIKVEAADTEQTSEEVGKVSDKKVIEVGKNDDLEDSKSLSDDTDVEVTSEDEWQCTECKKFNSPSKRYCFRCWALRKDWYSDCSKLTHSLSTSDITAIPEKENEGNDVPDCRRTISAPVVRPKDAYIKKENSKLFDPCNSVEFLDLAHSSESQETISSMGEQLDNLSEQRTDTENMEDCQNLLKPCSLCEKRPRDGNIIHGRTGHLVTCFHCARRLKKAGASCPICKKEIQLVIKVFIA
Target sequence (Q00987 whole entry, looked up): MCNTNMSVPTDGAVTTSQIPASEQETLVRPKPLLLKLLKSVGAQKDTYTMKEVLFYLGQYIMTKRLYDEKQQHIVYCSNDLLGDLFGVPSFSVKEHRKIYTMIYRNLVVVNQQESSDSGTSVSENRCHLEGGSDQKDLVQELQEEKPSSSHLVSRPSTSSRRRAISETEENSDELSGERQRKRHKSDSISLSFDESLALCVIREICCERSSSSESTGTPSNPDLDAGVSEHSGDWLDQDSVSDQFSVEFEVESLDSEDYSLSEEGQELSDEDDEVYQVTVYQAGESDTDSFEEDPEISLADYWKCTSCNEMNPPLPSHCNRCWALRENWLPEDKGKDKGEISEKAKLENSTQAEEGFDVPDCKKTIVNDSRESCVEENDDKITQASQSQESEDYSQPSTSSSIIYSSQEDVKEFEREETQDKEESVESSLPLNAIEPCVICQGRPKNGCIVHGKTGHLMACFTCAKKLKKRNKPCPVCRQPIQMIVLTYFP
LGR2 antag: inhibitors of bursicon-induced LGR2 CRE-luciferase signal, primary screen, cell-based, HEK293, CRE-luciferase reporter, bursicon stimulation; inhibition, % at 9.99 µM; AID 720647, 2013; bursicon-stimulated, 4 h; 380,000 compounds, 0.35% hits;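 active = drop in luminescence signal, shown as inhibition above about 50% in the replicate tests, limit read from the data, passing the limit was not always enough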;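 note: agonist challenge used bursicon conditioned medium at about half maximal strength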
HSP90 refold inh: HSP90 inhibitors, primary screen, cell lysate, luminescence; Heat shock protein HSP 90 (rabbit reticulocyte lysate; luciferase refolding); Rabbit reticulocyte lysate, luciferase refolding luminescence, 3 h; inhibition, % at 5.6 µM; 290,000 compounds, 0.91% hits;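 active = inhibition above the screen-wide mean plus 3 SD, computed separately per campaign, cut at about 16% in these data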;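 note: inhibitors lower the luminescence because luciferase stays unfolded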
CF NFkB block: inhibitors of PAF-induced NF-kB signaling, primary screen, cell-based, GFP fluorescence, uHTS; KKLEB NF-kB-GFP reporter, GFP fluorescence overnight; inhibition, % at 5 µM; 360,000 compounds, 0.86% hits;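 active = at least 50% inhibition at 5 µM, scaled per plate between neutral and stimulator controls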;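 note: PAF is a Pseudomonas aeruginosa culture filtrate used as stimulus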
Peg3 prom inh: Peg3 promoter-driven luciferase inhibitors, primary screen, cell-based, HeLa, luciferase luminescence; HeLa PEG-Prom luciferase reporter, overnight; inhibition, % at 20 µM; 360,000 compounds, 1.7% hits; AID 588405, 2011;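 active = inhibition of at least 50% at 20 µM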
KKLEB tox: cytotoxicity in KKLEB CF airway cells, primary screen, cytotoxicity control for CF NF-kB inhibitor project, cell-based, uHTS, fluorescence assay plates. KKLEB CF airway cells viability, ATPlite luminescence, overnight; hits give low values; cells stimulated with P. aeruginosa culture filtrate. activity change (cytotoxicity), % at 5 µM. 360,000 compounds, 0.36% hits;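 active = corrected activity change at or below -50% at 5 µM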
HSP90 inh confirm: HSP90 inhibitors, confirmation, cell lysate, luminescence | 2,300 compounds, 64% hits | AID 1846, 2009 | inhibition, % at 5.9 µM | shares compounds with HSP90 refold inh | rabbit reticulocyte lysate, luciferase refolding luminescence, 3 h; in the data active = inhibition above about 18%
FLuc counter-1: firefly luciferase inhibitors, HSP90 counter-screen, confirmation, artefact control for HSP90 inhibitor project, biochemical, luminescence, triplicate; shares compounds with HSP90 refold inh; 2,300 compounds, 48% hits; inhibition, % at 5.9 µM; purified native firefly luciferase;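 active = inhibition above the mean inhibition of all tested sample wells plus 3 SD, cut at about 10% in these data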
Mdm2-MdmX conf: Mdm2-MdmX complex disruptors, retested hits, confirmation, luminescence, single concentration; 10,000 compounds, 55% hits; inhibition, % at 8 µM; shares compounds with Mdm2-MdmX inh; Mdm2-MdmX binding, luminescent assay; AID 489028, 2010; in the data active = inhibition above about 40%
FLuc counter-2: full-length luciferase signal inhibition, confirmation, counter-screen for Mdm2/MdmX interaction inhibitor project, cell-based, single concentration, SaOS-2 | 6,200 compounds, 77% hits | inhibition, % at 8 µM | shares compounds with Mdm2-MdmX inh | SaOS-2 full-length luciferase counterscreen, luminescence;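 active = mean inhibition at 8 µM reaching about 37%, which flags the compound as non-specific, limit read from the data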;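 note: p53-null SaOS-2 cells with luciferase driven by a doxycycline-inducible promoter; compound on cells about two nights before reading with doxycycline added after day one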
Hits are given with their value; i = inactive; nt = no result shown. A selection: hits, their analogues and other compounds. The true share with any hit is near 3.6%.

SMILES | Mdm2-MdmX inh | LGR2 antag | HSP90 refold inh | CF NFkB block | Peg3 prom inh | KKLEB tox | HSP90 inh confirm | FLuc counter-1 | Mdm2-MdmX conf | FLuc counter-2
Oc1c(CN2CCc3ccccc3C2)cc(Cl)c2cccnc12 | 69.9 | nt | i | i | 50.3 | i | nt | nt | 79.5 | 46.0
COc1ccc(/C=C/C(=O)NCCCc2ccccc2)cc1 | i | i | i | i | i | i | nt | nt | nt | nt
CCOc1cc(N2CCOCC2)c(OCC)cc1NC(=O)COC(=O)c1cc2ccccc2cc1O | i | i | i | i | i | i | nt | nt | nt | nt
CCOC(=O)CS(=O)(=O)c1nc(-c2ccc(F)cc2)cc(C(F)(F)F)n1 | 100.3 | nt | 53.1 | 85.0 | 100.2 | i | i | i | 98.1 | 51.5
Cc1nc2c(-c3ccc(F)cc3)cnn2c(N)c1-c1ccc(F)cc1 | 60.5 | i | 46.5 | i | i | i | 49.6 | 48.8 | 47.0 | 143.8
Cc1cc(C)c(S(=O)(=O)/N=C2\C=C(Nc3ccc(C(=O)O)cc3)C(=O)c3ccccc32)c(C)c1 | 77.7 | i | 45.9 | 91.1 | 103.3 | -63.3 | 78.8 | i | 67.8 | 51.5
COc1ccc(CNC[C@@H](CCCCN(C)Cc2ccc(OC)cc2)N2C[C@H](c3ccccc3)N(CCc3ccc(Cl)c(Cl)c3)C(=O)C2=O)cc1 | 99.3 | nt | 17.5 | 62.1 | 97.5 | -95.2 | 19.8 | i | 100.3 | 52.6
O=C(CNC(=S)N(Cc1ccccc1)Cc1ccccc1F)NCc1ccccc1 | i | i | i | i | i | i | nt | nt | nt | nt
COC(=O)c1c(NC(=O)CN2CCC3(O)CCCCC3C2c2ccc(F)cc2)sc(C)c1C (configuration not stated) | 53.3 | i | i | i | i | i | nt | nt | i | nt
CCCc1ccc(OCc2ccc(C(=O)N/N=C/c3cccnc3)o2)cc1 | i | i | 36 | i | i | i | 26 | i | nt | nt
COC(=O)[C@H](Cc1ccccc1)NC(=O)Cn1cnc2c(OCc3ccccc3)ncnc21 | i | i | nt | i | i | i | nt | nt | nt | nt
CCCOc1cccc(C(=O)Nc2ccc3c(c2)OCCO3)c1 | i | i | 21 | i | i | i | 40 | 25 | nt | nt
CO[C@@H](CN(C)Cc1cc(F)ccc1F)[C@@H](C)CN(C(=O)Nc1ccc(F)cc1)[C@@H](C)CO | nt | i | nt | nt | nt | nt | nt | nt | nt | nt
CN1CCN(C(=O)C[C@H]2CC[C@H]3[C@@H](COC[C@H](O)CN3C(=O)C3CC3)O2)CC1 | nt | i | nt | nt | nt | nt | nt | nt | nt | nt
CC(=O)N1CCN(c2ccc(NC(=O)c3ccc(Br)o3)cc2Cl)CC1 | i | i | i | i | i | i | nt | nt | nt | nt
CCc1ccc(S(=O)(=O)/N=C2\C=C(Nc3ccc(O)cc3)C(=O)c3ccccc32)cc1 | 100.3 | nt | 31.1 | 99.4 | 103.6 | -88.2 | 71.6 | i | 96.6 | i
CCn1c(=O)c2cc(C(=O)N(C)c3ccc(OC)cc3OC)sc2c2ccccc21 | i | i | 23.4 | i | i | i | i | i | nt | nt
O=C(NCCc1ccccc1)c1ccccc1NC(=O)C1CC=CCC1C(=O)O (configuration not stated) | i | i | 45 | i | i | i | i | i | nt | nt

Assay outcomes (PubChem)
